Assay results reported in PubChem BioAssay.
Values joined by “and” are separate entries in the source; they are usually repeats but may differ in a detail not shown here. Equal entries are not always repeated. Unmarked numbers belong to inactive results. How the calls were made is not given here. Non-standard residues stand in square brackets, D forms with d. Residues, ends and D or L forms follow the SMILES beside them. Orn = NCCC[CH](N)C(=O)O

What follows are compounds tested on Aerobactin synthetase IucA (Klebsiella pneumoniae hvKP1) (assay: Biochemical IucA enzyme inhibition primary screen of the Spectrum library (AID 1346200;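 further: 100% = wells without compound and 0% = wells lacking enzyme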)). Details: malachite green pyrophosphate, A620, at 8 µM, stronger effect = lower value.
Compound `NS(=O)(=O)c1cc2c(cc1Cl)NC(C(Cl)Cl)NS2(=O)=O` (centres undefined) has an activity remaining of 108%.
`N[C@H](Cc1ccccc1)C(=O)O` was tested, and the activity remaining was 122%.
`Nc1ccc(C(=O)NCC(=O)O)cc1` showed an activity remaining of 111%.
`CC(NCCc1ccc(O)cc1)C(O)c1ccc(O)cc1` (centres undefined) showed an activity remaining of 115%.
With `O=C1CC(c2ccc(O)cc2)Oc2ccccc21` (centres undefined) the activity remaining was 92%.
With `C[C@@H]1CC[C@@]2(OC1)OC1CC3C4CC=C5C[C@@H](O)CC[C@]5(C)C4CC[C@]3(C)C1[C@@H]2C` (some centres undefined) the activity remaining was 104%.
`COc1c(-c2coc3cc4c(cc3c2=O)CC(O)C(C)(C)O4)ccc2c1C=CC(C)(C)O2` (centres undefined) was tested, and the activity remaining was 112%.
With `CC(C)CCCC(C)C1CCC2C3CC(=O)[C@H]4C[C@@H](O)CC[C@]4(C)C3CC[C@]12C` (some centres undefined) the activity remaining was 121%.
In the case of `COc1ccc2ccc(=O)oc2c1CC=C(C)C`, the activity remaining is reported as 106%.
With `O=c1[nH]c2cc(Cl)c(Cl)cc2[nH]c1=O` the activity remaining was 121%.
For `CC(C)c1ccc2c(c1)CCC1[C@](C)(CN)CCC[C@]21C` (some centres undefined), the activity remaining was 111%.
With `CON` the activity remaining was 103%.
`CC(=O)O[C@H]1C(=O)[C@@]2(C)C([C@H](OC(=O)c3ccccc3)[C@]3(O)C[C@H](OC(=O)[C@H](O)[C@@H](NC(=O)c4ccccc4)c4ccccc4)C(C)=C1C3(C)C)[C@]1(OC(C)=O)CO[C@@H]1C[C@@H]2O` (some centres undefined) showed an activity remaining of 90.9%.
Work on `COc1ccccc1OCC(O)CO` (centres undefined) yielded an activity remaining of 94.5%.
`CC(Cc1cccc(C(F)(F)F)c1)NCCOC(=O)c1ccccc1` (centres undefined) showed an activity remaining of 98.2%.
Work on `CC(C)C(C)/C=C/C(C)[C@H]1CCC2C3=CCC4CC(=O)CC[C@]4(C)C3CC[C@@]21C` (some centres undefined) yielded an activity remaining of 92.7%.
In the case of `COc1cc(C(C)=O)cc(OC)c1O`, the activity remaining is reported as 94.5%.
`COc1cc(OC)c2ccc(=O)oc2c1` gave an activity remaining of 112%.
With `OCC(O)C(O)C(O)CO` (centres undefined) the activity remaining was 112% and 92.5%.
Compound `OC(Cn1cncn1)(Cn1cncn1)c1ccc(F)cc1F` has an activity remaining of 105%.
`O=c1c(-c2ccccc2)coc2cc(O)cc(O)c12` gave an activity remaining of 109%.
`O=C(/C=C/C(=O)Oc1ccccc1C(=O)O)Oc1ccccc1C(=O)O` showed an activity remaining of 92%.
For `CN(C)CCOC(c1ccccc1)c1ccccc1` (tested in a mixture with another compound), the activity remaining was 117%.
`CC(C)(CO)C(O)C(=O)NCCCO` (centres undefined) showed an activity remaining of 118%.
Compound `CC1(C)CC2C1CCC1(C)OC1CCC2(C)O` (centres undefined) has an activity remaining of 120%.
With `CC(C)NCC(O)COc1ccc(CC(N)=O)cc1` (centres undefined) the activity remaining was 117%.
With `O=c1cc(-c2ccc(O)cc2)oc2cc(O[C@@H]3O[C@H](CO)[C@@H](O)[C@H](O)[C@H]3O[C@@H]3OC[C@](O)(CO)[C@H]3O)cc(O)c12` the activity remaining was 103%.
With `CC(=O)O[C@@H]1CC2C(C)(C)[C@H](O)C[C@H](O)[C@]2(C)C2CC[C@@]3(C)C(=CC(=O)O[C@H]3c3ccoc3)[C@@]21C` (some centres undefined) the activity remaining was 102%.
`CC(=O)O[C@H]1CC[C@@]2(C)C(C[C@@H](OC(C)=O)[C@]3(C)C2CC[C@@]2(C)[C@H](c4ccoc4)OC(=O)[C@H]4O[C@]423)C1(C)C` (some centres undefined) showed an activity remaining of 82.9%.
`O=c1cc(-c2ccc(O)c(O)c2)oc2ccccc12` gave an activity remaining of 88.4%.
For `COC(=O)C(O)c1ccccc1` (centres undefined), the activity remaining was 108%.
`FC(F)(F)COCC(F)(F)F` was tested, and the activity remaining was 120%.
`CN1C2CC(OC(=O)[C@H](CO)c3ccccc3)C[C@H]1[C@H]1OC21` (some centres undefined) gave an activity remaining of 109%.
Work on `COc1ccc2c(=O)ccoc2c1` yielded an activity remaining of 120%.
With `CC(=O)N1CCCC1C(=O)O` (centres undefined) the activity remaining was 106%.
For `CC(CCC(=O)O)[C@H]1CCC2C3C(C[C@H](O)[C@@]21C)[C@@]1(C)CC[C@@H](O)C[C@H]1C[C@H]3O` (some centres undefined), the activity remaining was 99.6%.
For `COC(=O)C[C@@H]1C2(C)C(=O)[C@@H](CC3C2CC[C@]2(C)C3CC(=O)O[C@H]2c2ccoc2)[C@H](OC(C)=O)C1(C)C` (some centres undefined), the activity remaining was 109%.
With `CC(C)CC1NC(=O)C(CCCN)NC(=O)C(C(C)C)NC(=O)C(Cc2ccc(O)cc2)NC(=O)C(CCC(=O)O)NC(=O)C(CC(=O)O)NC(=O)C(Cc2ccccc2)NC(=O)C(Cc2ccccc2)NC(=O)C2CCCN2C(=O)C(Cc2ccccc2)NC1=O` (centres undefined) (cyclo(DEYV[Orn]LFPFF); configuration not given here) the activity remaining was 113%.
Compound `Oc1ccc2c(c1)OCC1c3cc4c(cc3OC21)OCO4` (centres undefined) has an activity remaining of 87.4%.
